FMDV antiviral: foot and mouth disease virus antiviral activity; FMDV antiviral cell-based qHTS; Potency, µM (top dose mostly 57.9 µM), most hits filed as inhibitors; hit rate 1.2% among 410,000; calls by dose curve; tested in HEK293T cells; note: read-out not given here; nearly all actives have a fitted effect of over 45% in size
HCMV inh: human cytomegalovirus inhibition; HFF cells, HCMV-luciferase reporter, 72 h; stronger effect = lower value; activity change, negative = inhibition, % at 57.5 µM; hit rate 4.5% among 410,000; in the data active = activity change below about -60%; inconclusive = no clear call, values can overlap the other calls; inactive = above about -39%
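Human foreskin fibroblasts infected with luciferase-reporter HCMV at MOI 1 PFU/cell, compounds at two doses. Luciferase measured 72 h post infection; normalized to buffer-only basal and Salinomycin (10uM) controls.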
MARV entry inh: Marburg virus entry inhibition; AID 540276; hit rate 1.8% among 300,000; Potency, µM (series often up to 37.8 µM), usual class: inhibitors; Marburg virus pseudotyped entry inhibition, cell reporter; calls by dose curve; tested in HEK293 cells
Lassa entry inh: blocks Lassa virus binding to or entry into cells. Lassa virus pseudotype entry inhibition, cell reporter. Potency, µM (series often up to 37.9 µM), most hits filed as inhibitors. AID 540256. hit rate 1.2% among 300,000; calls by dose curve; tested in HEK293 cells; note: nearly all actives have a fitted effect of over 50% in size
HCV inhibitor: blocks hepatitis C virus. Huh7.5.1 HCVcc-Cre infection, luciferase reporter, 44 h. Potency, µM (doses to about 41.8 µM), hits mostly inhibitors. hit rate 3.4% among 340,000. AID 651820; active = well fitted inhibition curve with a large enough effect; inconclusive = small, poorly fitted or top-dose-only effect, or another doubt; inactive = no such curve, though single readings can be large or run the other way
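Cells (1,000/well) were plated 4 h before compound, then infected with HCVcc-Cre virus (~0.5 moi). After 44 h further culture, infection was read as luciferase luminescence following a 15 min substrate incubation at room temperature.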
Large screens that a line does not name were inactive; ! = not active in a repeat. This is a sample that favours compounds with a hit; in the whole collection about 7.9% have one here.

COc1cccc(CNC(=O)Cc2c(C)c3c(cc(C)c4c(C)c(C)oc43)oc2=O)c1	none (no result: HCV inhibitor)
CCCCc1ccc(S(=O)(=O)N[C@H]2CC[C@@]34CCCN3C(=O)CCC[C@H]4[C@H]2CCC)cc1	none (no result: FMDV antiviral, MARV entry inh, Lassa entry inh, HCV inhibitor)
NCC(O)C1CCCCCCC1 (stereo not given)	MARV entry inh 7.08µM! (no result: FMDV antiviral, HCMV inh, HCV inhibitor)
COc1cc(OC)c(OC)cc1C=O	HCMV inh inconclusive (no result: MARV entry inh, Lassa entry inh)
O=C(NNC(=S)Nc1ccc(F)cc1)C1CC1c1ccc(Cl)cc1 (stereo not given)	Lassa entry inh 0.41µM
Oc1ccc(CNc2ccccc2F)c2cccnc12	HCMV inh -89, MARV entry inh inconclusive, Lassa entry inh inconclusive, HCV inhibitor 11µM
O=C(NCC1(N2CCOCC2)CCCCC1)c1cnn(-c2nccc(-c3ccco3)n2)c1C1CC1	none (no result: HCMV inh, MARV entry inh, Lassa entry inh, HCV inhibitor)
COCCN(C(=O)CCc1ccccc1OC)c1nnc(-c2cccnc2)s1	FMDV antiviral inconclusive, HCMV inh -61 (no result: MARV entry inh, Lassa entry inh)
CC[C@@H](C)[C@H](C(CC(=O)N1CCCC1[C@@H](OC)[C@H](C)C(=O)N[C@H](Cc1ccccc1)c1nccs1)OC)N(C)C(=O)[C@H](NC(=O)[C@@H](C(C)C)N(C)C)C(C)C (stereo not given in full)	HCMV inh -91, Lassa entry inh inconclusive
CCn1c(-c2ccccc2F)nc2cc(C(=O)NC(c3ccccn3)C(F)(F)F)cc(NC(C)=O)c21 (stereo not given)	none (no result: HCMV inh, MARV entry inh, Lassa entry inh, HCV inhibitor)
CC(=O)c1sc(N/N=C/c2cccc(O)c2)nc1C	none (no result: MARV entry inh, Lassa entry inh)
Cn1nc(C(F)(F)F)c(/C=N/OC(=O)c2ccccc2)c1Cl	none
COC(=O)c1ccc(C2c3c(-c4ccc(Br)cc4)n[nH]c3C(=O)N2c2ccc(Cl)cc2)cc1 (stereo not given)	FMDV antiviral inconclusive, HCMV inh -103, MARV entry inh inconclusive, Lassa entry inh inconclusive (no result: HCV inhibitor)
O=C(CSc1nc2ccccc2c(=O)n1Cc1ccco1)c1ccccc1	HCMV inh -69, Lassa entry inh inconclusive, HCV inhibitor inconclusive
Cc1ccc(NC(=O)CN2CCC(Cc3ccccc3)CC2)cc1S(=O)(=O)N(C)C	FMDV antiviral inconclusive, HCV inhibitor 11.2µM (no result: MARV entry inh, Lassa entry inh)
CC(C)C[C@H]1CN=C(Nc2ccccc2)N1CC1CCC(C(C)(C)C)CC1 (stereo not given in full)	FMDV antiviral inconclusive, HCV inhibitor 11µM (no result: HCMV inh, MARV entry inh, Lassa entry inh)
O=C(CNc1cccc([N+](=O)[O-])c1)N/N=C/c1ccc([N+](=O)[O-])o1	HCMV inh -65.5, MARV entry inh inconclusive, Lassa entry inh inconclusive, HCV inhibitor inconclusive
CC(=O)Nc1ccc(-c2csc(Nc3ccc(Cl)cn3)n2)cc1	FMDV antiviral 25µM, HCMV inh -61, MARV entry inh inconclusive, HCV inhibitor inconclusive
OCC1C2c3ccccc3C(c3ccccc32)C1CO (stereo not given)	MARV entry inh inconclusive
Nc1c(-c2ccc(Cl)cc2)cnn1-c1cccc(C(F)(F)F)c1	MARV entry inh inconclusive
CN(C)S(=O)(=O)c1cc(NC(=O)CN2CCN(c3ccccc3O)CC2)ccc1Cl	Lassa entry inh 0.562µM, HCV inhibitor inconclusive
CC(C)(C)c1ccc(C(=O)N2CCCCC2CCN2CCCCC2)cc1 (stereo not given)	HCMV inh inconclusive, MARV entry inh inconclusive (no result: HCV inhibitor)
COC1C(O)C(CO)OC1n1cnc2c(NC3CCCCC3)ncnc21 (stereo not given)	none (no result: HCMV inh, MARV entry inh, Lassa entry inh, HCV inhibitor)
CC(C)c1onc(C(=O)N2CCN(C(c3ccccc3)c3ccccc3)CC2)c1[N+](=O)[O-]	HCMV inh -98, HCV inhibitor inconclusive
CCOC(=O)C1CCN(c2ncnc3c2oc2ccccc23)CC1	none (no result: FMDV antiviral)
COc1cc(OC)c(N(C)C(=O)c2cc3c(s2)-c2ccccc2S(=O)(=O)C3)cc1Cl	HCV inhibitor 22µM (no result: MARV entry inh, Lassa entry inh)
Cc1cccc(OCCCSc2nc3ccccc3[nH]2)c1	MARV entry inh inconclusive
CCC(=O)Nc1ccc(NC(=O)c2ccccn2)cn1	MARV entry inh inconclusive, Lassa entry inh 10µM
CCOc1ncccc1C(=O)N1CCN(C(c2ccccc2)c2ccccc2)CC1	FMDV antiviral inconclusive, MARV entry inh inconclusive, Lassa entry inh inconclusive, HCV inhibitor 11µM
CCOC(=O)c1c(-c2ccc(-c3ccccc3)cc2)csc1NC(=O)CNCCN(C)C	HCMV inh -100, MARV entry inh inconclusive, Lassa entry inh inconclusive, HCV inhibitor 5.6µM
CCC(=O)Nc1nc(CC(=O)Nc2ccccc2)cs1	HCMV inh inconclusive
O=[N+]([O-])c1ccc(-c2ccc(S(=O)(=O)N3CCOCC3)cc2)cc1	none (no result: MARV entry inh, Lassa entry inh)
CCn1cc(C(=O)NCc2ccccc2)c(=O)c2cc(S(=O)(=O)N3CCCCCC3)ccc21	Lassa entry inh inconclusive (no result: HCV inhibitor)
CC(=O)Nc1c([N+](=O)[O-])cc2[nH]c(=O)[nH]c2c1[N+](=O)[O-]	MARV entry inh inconclusive
CCC1CN2CCc3cc(OC)c(OC)cc3C2CC1CC1NCCc2c1[nH]c1ccc(O)cc21 (stereo not given)	FMDV antiviral inconclusive, HCMV inh -99, MARV entry inh 0.22µM, Lassa entry inh 0.5µM, HCV inhibitor inconclusive
C=CCN1C(=O)C(CC(=O)Nc2ccc(OCCC)cc2)N(CCCN2CCN(Cc3ccccc3)CC2)C1=S (stereo not given)	FMDV antiviral inconclusive, MARV entry inh inconclusive, Lassa entry inh inconclusive, HCV inhibitor 10µM
CCOc1ccc2nc(SCC(=O)N3CCCCCC3)c(C#N)cc2c1	MARV entry inh inconclusive, HCV inhibitor 7.9µM
Cc1ccc(Nc2nc(NCCO)nc3c2cnn3C)cc1Cl	HCV inhibitor 12.6µM (no result: MARV entry inh, Lassa entry inh)
O=C(Nc1cccc(-c2nc3ccccc3o2)c1)C(F)(F)F	FMDV antiviral 32µM, HCMV inh -103 (no result: MARV entry inh, HCV inhibitor)
Cc1cccc(Cn2nnc3c2C(=O)c2ccccc2C3=O)c1	FMDV antiviral inconclusive, HCMV inh -100, MARV entry inh inconclusive, Lassa entry inh inconclusive, HCV inhibitor inconclusive
Cc1ccc(-c2cc3nc(-c4ccccc4)cc(N)n3n2)cc1	none
O=C(CNc1cccc2ccccc12)N/N=C/c1ccc([N+](=O)[O-])o1	HCMV inh -94.9, MARV entry inh inconclusive, Lassa entry inh inconclusive, HCV inhibitor 10µM
CCOC(=O)c1cnc2ccccc2c1Nc1ccc(N2CCOCC2)cc1	none (no result: HCV inhibitor)
COc1ccc(-c2cc(-c3ccccc3)c(C#N)c(SCC(=O)O)n2)cc1	HCMV inh inconclusive
Fc1ccc(-c2cc3nc4c(c(N5CCOCC5)n3n2)CCCC4)cc1	MARV entry inh inconclusive, Lassa entry inh inconclusive, HCV inhibitor inconclusive (no result: FMDV antiviral)
Cn1nc(-c2ccc(Cl)cc2)cc1NC(=O)CCCC(=O)O	none (no result: MARV entry inh, Lassa entry inh)
CCC1CN(C(=O)N2CCC(C(=O)NCCN(CC)CC)CC2)c2ccccc2O1 (stereo not given)	none (no result: MARV entry inh, HCV inhibitor)
CC(=O)Nc1cccc(-c2csc(Nc3ccc(Cl)cn3)n2)c1	HCV inhibitor 11µM (no result: MARV entry inh, Lassa entry inh)
CCOC(=O)c1c(NC(=O)c2ccc(Br)cc2)sc2c1CCCC2	none (no result: MARV entry inh, HCV inhibitor)
O=C(COc1ccc(Cl)cc1)Nc1ncc([N+](=O)[O-])s1	HCMV inh -61.2, MARV entry inh inconclusive, Lassa entry inh inconclusive, HCV inhibitor inconclusive
CCn1c(SCC(=O)c2cc(C)ccc2C)nc2cc(S(=O)(=O)N3CCOCC3)ccc21	HCMV inh -63, MARV entry inh inconclusive, HCV inhibitor inconclusive
O=C(Nc1ccc(F)c(Cl)c1)c1csc(COCCO)n1	none (no result: MARV entry inh, Lassa entry inh, HCV inhibitor)
Cc1cc(-n2c(C)cc(C(=O)CN3C(=O)C(=O)N(C)C3=O)c2C)no1	none (no result: MARV entry inh, Lassa entry inh)
Cc1ccc(C(=O)NC(=O)CSc2ncccc2C(=O)O)cc1	none
O=C(CSc1nnc(-c2ccc3c(c2)OCO3)o1)Nc1ncc(Cl)cc1Cl	HCMV inh -61
CC(C(=O)c1ccc(-c2ccccc2)cc1)[n+]1cccc(C(N)=O)c1 (stereo not given)	Lassa entry inh inconclusive

Screening data: PubChem BioAssay, National Center for Advancing Translational Sciences (NCATS)
